# Measured values published in PubChem BioAssay AID602252 (Broad Institute, 2012).
# Among all 300,000 compounds or so, about 2,700 (0.9%) were called active. For the sample, actives were picked, then their nearest neighbours and some compounds at random. A number with no mark means an inactive call.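 The calls were made as follows: active = mean inhibition of at least 30% with at least half of replicates also reaching 30%; inconclusive = no clear call, values can overlap the other calls; inactive = the rest.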
# Biological target: Golgi-associated PDZ and coiled-coil motif-containing protein (Homo sapiens) (UniProt Q9HD26)
# Assay: blockade of CAL PDZ-reporter peptide interaction – biochemical, fluorescence polarization, untagged CAL PDZ, HTS, primary screen (AID 602252);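 also: 0% = DMSO neutral control and 100% = excess unlabeled competitor peptide PRC23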
# Settings: purified CAL PDZ, TMR-peptide fluorescence polarization, 1 h; at 24.9 µM; active compounds read high
row,SMILES,inhibition
1,COc1ccc(/C=C2/CCCc3ccccc3C2=O)cc1,1.76%
2,O=C(c1cccnc1)N(Cc1ccccc1)C(=O)c1cccnc1,-4.97%
3,COc1ccc(-c2c(-c3cc(OC)cc(OC)c3)n(C)c3ccc(-c4ccn[nH]4)cc23)cc1,-3.15%
4,Cc1ccc(OCC(=O)Nc2ccc(-c3nc4ncccc4o3)cc2)cc1,46% (active)
5,CSCCC(NS(=O)(=O)c1ccc(C)cc1)C(=O)N1CCCC1 (stereo not drawn),68.8% (active)
6,O=C(Nc1ccccc1)/C(=C\c1ccco1)NC(=O)c1ccco1,-6.57%
7,COc1ccc(C2CC(=O)NC(=O)C2)cc1,-5.54%
8,CCOCc1nnc(NC(=O)CCS(=O)(=O)Cc2ccccc2)s1,-2.55%
9,CCc1ccc(CN(C)C(C)C(=O)Nc2ccc(S(=O)(=O)N3CCCC3)cc2)cc1 (stereo not drawn),2.24%
10,CN(C(=O)c1cccc(NC(=O)Cc2ccc(NC(=O)C3CCCN(C(=O)C4CCCC4)C3)cc2)c1)C1CCC1 (stereo not drawn),4.34%
11,COc1cc(C(=O)OCC(=O)NC23CC4CC(CC(C4)C2)C3)cc(OC)c1OC,-3.34%
12,O=C(CSC(=S)N1CCOCC1)c1ccccc1,0.137%
13,CCCN(CC(=O)NC(=O)NC1CCCCC1)CC(=O)Nc1cc(Cl)ccc1Cl,-3.68%
14,COc1cc(/C=C/c2ccc(/C=C/c3cc(OC)c(OC)c(OC)c3)cc2)cc(OC)c1OC,-6.47%
15,O=C1/C(=C\c2ccc(O)cc2)CCC1CNc1ccc(Cl)cc1 (stereo not drawn),-2.09%
16,O=C(C1CCN(Cc2ccc(Cl)cc2)CC1)N1CCN(Cc2ccc3c(c2)OCO3)CC1,2.38%
17,COc1ccc(CN2C(CC(=O)Nc3cccnc3)c3ccc(C(F)(F)F)cc3S2(=O)=O)cc1 (stereo not drawn),-6.01%
18,Cc1ccc(NC(=S)N2CCCC(c3ccccc3)=N2)cc1,38.9% (active)
19,Cc1c(NC(=O)CN(C)CC(=O)Nc2ccc(F)c(F)c2F)c(=O)n(-c2ccccc2)n1C,-3.99%
20,O=C(CNC(=O)c1ccccc1F)OCC(=O)c1c[nH]c2ccccc12,53.7% (active)
21,Cc1ccc(NC(=O)CCC(=O)N2CCC(c3ccccc3)=N2)cc1S(=O)(=O)N1CCCCC1,-3.11%
22,CCOc1ccc(C(=O)NCC(=O)N2CCCCCCC2)cc1OCC,2.87%

row,SMILES,inhibition
1,Cc1cc(CNC(=O)C2CCC(=O)N(CCc3ccc(Cl)cc3)C2)no1 (stereo not drawn),45.2% (active)
2,CC/C(=C(/c1ccccc1)c1ccc(OCC[N+](C)(C)C)cc1)c1ccccc1,5.44%
3,CN(c1ccccc1)S(=O)(=O)c1cc(C(=O)N2CCN(c3ncccn3)CC2)ccc1Cl,-2.36%
4,CCOC(=O)c1nnn(-c2nc(OC)nc(N(C)C)n2)c1-c1ccccc1,14.6%
5,CC(C)N(C(=O)CSc1nnc(NC2CC2)s1)c1ccccc1,31.5% (active)
6,CCN1CCN(CCNC(=O)c2ccc3c(c2)NC(=O)/C(=C\c2ccc(OC)c(OC)c2)S3)CC1,55.5% (active)
7,O=C(Nc1nnc(SCc2ccccc2Cl)s1)c1cccc([N+](=O)[O-])c1,-3.54%
8,COc1ccc(C(=O)CSc2nnc(COc3ccccc3)n2Cc2ccco2)cc1,-1.09%
9,CCCCC(=O)NC(c1ccc(OC)c(OC)c1)c1ccc2cccnc2c1O (stereo not drawn),-1.93%
10,CCN(CC)S(=O)(=O)c1ccc(Cl)c(C(=O)NCCN2CCOCC2)c1,34.1% (active)
11,COc1cccc(NC(=O)C(=O)c2cn(CC(=O)N3CCOCC3)c3ccccc23)c1,-2.58%
12,COC(=O)[C@]1(Cc2ccccc2)N[C@H](CN(C)S(=O)(=O)c2ccc(F)cc2)[C@@H]2C(=O)N(Cc3ccccc3)C(=O)[C@@H]21,-4.16%
13,CS(=O)(=O)N(CC(=O)Nc1ccc(Cl)c(Cl)c1)C1CCCCC1,51.4% (active)
14,CC(C)Cc1nnc(NC(=O)CCc2ccccc2)s1,-1.93%
15,Cc1cc(C)cc(OCC(=O)Nc2ccc(N3CCOCC3)cc2N2CCOCC2)c1,-3.82%
16,CN(CCc1ccccc1)C(=O)c1cccc(NC(=O)Cc2cccc(NC(=O)C3CCCN(C(=O)CCc4ccccc4)C3)c2)c1 (stereo not drawn),-1.89%
17,COC(=O)[C@]1(Cc2ccccc2)N[C@H](CN(C)S(=O)(=O)c2ccc(OC(F)(F)F)cc2)[C@@H]2C(=O)N(C)C(=O)[C@@H]21,-4.26%
18,CC(C)N(C(=O)[C@H]1C[C@H](CC(=O)NCCC2=CCCCC2)C(=O)N2CCc3c([nH]c4cc(CCC(=O)N(C)C)ccc34)[C@]12C)C(C)C,-1.76%
19,CCn1c(SCC(=O)Nc2ccc3c(c2)OCCO3)nnc1-c1ccncc1,-1.31%
20,COc1ccccc1N(CC(=O)N1CCCCC1)S(=O)(=O)c1ccccc1,-3.76%
21,FC(F)(F)c1ccc(-c2cccc3c2C2CC3CCN2Cc2ccccc2)cc1 (stereo not drawn),-2.76%
22,O=C(NC(=S)Nc1ccc(Br)cc1F)C1CCCCC1,-6.68%

row,SMILES,inhibition
1,O=C1C(Cl)=C(Oc2ccccc2)C(=O)c2ccccc21,6.75%
2,CNN/C(N=Cc1ccc([N+](=O)[O-])s1)=N\S(=O)(=O)c1cc(C)c(Cl)cc1SCc1ccccc1,66.8% (active)
3,CCCCNc1c(-c2ccc(OC)c(Sc3ccc(OC)cc3)c2)nc2ccc(Cl)cn12,0.771%
4,CC(C)c1nc2ccc(C(=O)O)cc2[nH]1,1.18%
5,CC(C)(C)Nc1c(N)c(=O)oc2ccccc12,3.5%
6,Cc1cc2c(cc1C)NC1(C[C@H]3CCC(=O)N4CC[C@@H](C1)[C@@H]34)C(=NC(C)(C)CC(C)(C)C)N2 (stereo partly drawn),-3.52%
7,O=C(Cn1cnc2c(cnn2-c2ccccc2)c1=O)NCc1ccccc1,2.18%
8,CCc1nnc(NC(=O)c2cc(S(=O)(=O)N3CCCCC3)ccc2C)s1,77.7% (active)
9,CN(CCc1ccccc1)C(=O)c1cccc(NC(=O)Cc2cccc(NC(=O)C3CCCN(C(=O)C4CCC4)C3)c2)c1 (stereo not drawn),-1.08%
10,CCCCNC(=O)C(C)N(CCN(C)C)C(=O)CCCN1C(=O)NC(c2ccc(Cl)cc2)C(C(=O)OCc2ccccc2)=C1C (stereo not drawn),-4.12%
11,Cc1[nH]c2c(C(=O)N3CCCC(CCC(=O)NCc4ccccc4F)C3)cccc2c1C (stereo not drawn),46.8% (active)
12,O=C(NCc1nnc(SCC(=O)N2CCCCCC2)o1)c1ccc(F)cc1,-2.96%
13,CCN1CCN(C(=O)C2(NC(=O)Nc3cccc(F)c3)CCCCC2)CC1,-0.757%
14,CN(C)S(=O)(=O)c1cccc(NC(=O)Cc2ccsc2)c1,56.9% (active)
15,Clc1ccc(C[n+]2cc(-c3ccc(Cl)cc3)n3c2CCC3)cc1,36.9% (active)
16,O=C(c1cc(S(=O)(=O)N2CCOCC2)ccc1Cl)N1CCOCC1,-1.76%
17,CC1CC(C)CN(C(=O)C2CC(=O)N(c3ccc(F)cc3)C2)C1 (stereo not drawn),-2.8%
18,O=C(NNC(=O)c1ccccc1O)c1ccccc1O,-3.61%
19,COc1ccc(Cc2nnc(NC(=O)c3ccc(OC)cc3OC)s2)cc1,-2.81%
20,Cc1ccc2nc(C)cc(N/N=C/c3ccc(F)cc3)c2c1,-0.859%
21,Cn1cncc1C#Cc1c(-c2ccsc2)sc2ccccc12,-4.14%
22,O=C(Nc1ccc(NC(=O)c2ccccc2F)cc1)c1ccccc1F,4.51%

row,SMILES,inhibition
1,Cc1ccc(NC(=O)c2ccc(Cl)nc2)cc1S(=O)(=O)N1CCOCC1,-1.23%
2,O=C(C[C@H]1C[C@H](C(=O)N2CCOCC2)[C@@]2(CCC3CCCC3)c3[nH]c4ccc(Cl)cc4c3CCN2C1=O)NCc1ccco1,4.95%
3,Cc1cc(O)ccc1-c1cnc2ccccc2n1,-0.904%
4,FC(F)(F)Oc1ccc(NC(=S)NCc2ccccc2)cc1,2.02%
5,CN(C(=O)c1cccc(NC(=O)Cc2ccc(NC(=O)C3CCN(C(=O)C4CCCCC4)CC3)cc2)c1)C1CCC1,-2.99%
6,O=C(Nc1nnc(CCc2ccccc2)s1)C1CCCO1 (stereo not drawn),32% (active)
7,CN1C(c2ccc(F)cc2)=CS/C1=C(/C#N)c1nnc2n1-c1ccccc1SC2,7.66%
8,CCOC(=O)c1c(-c2ccccc2)csc1NC(=S)NC(=O)c1ccccc1,-5.36%
9,CCN(C[C@H]1N[C@@](CC)(C(=O)OC)[C@H]2C(=O)N(Cc3ccccc3)C(=O)[C@@H]12)S(=O)(=O)c1ccc(C(F)(F)F)cc1,-1.59%
10,CC1(C)CCSC(/C=C/c2ccccc2)=N1,76.1% (active)
11,CS(=O)(=O)N1CCc2cc(C(=O)Nc3ccccc3Br)ccc21,-1.26%
12,Cc1cc([N+](=O)[O-])ccc1NS(=O)(=O)c1ccccc1,2.21%
13,CCOC(=O)C(C)n1cnc2sc(C)c(C)c2c1=O (stereo not drawn),-4.48%
14,O=C(Nc1nnc(-c2ccccc2)o1)c1cccc(S(=O)(=O)N2CCOCC2)c1,7.28%
15,COc1ccc(CCC(=O)Nc2ccc(Cl)c(S(=O)(=O)N3CCOCC3)c2)cc1OC,-22.4%
16,O=C(O)c1cnn2c(C(F)(F)F)cc(-c3ccccc3)nc12,0.025%
17,COc1cc2c(cc1OC)C1C(=O)c3cc(OS(C)(=O)=O)c(OC)cc3C1N(C)C2=O (stereo not drawn),-1.26%
18,CC[C@]12c3[nH]c4cc(CCC(=O)N(C)C)ccc4c3CCN1C(=O)[C@@H](CC(=O)NCC13CC4CC(CC(C4)C1)C3)C[C@@H]2C(=O)N1CCN(C(=O)C2CC2)CC1,5.74%
19,CCCc1cc(-c2n[nH]c(=S)n2Cc2ccccc2)cs1,-5.83%
20,COc1ccc(CNCCCn2cnc3c(OCc4ccccc4)ncnc32)cc1,-2.18%
21,C/C(=N/Nc1nc(-c2ccccc2)c(CC(=O)O)s1)c1ccccc1,2.17%
22,COc1ccccc1CNC(=O)C1CCN(S(=O)(=O)c2ccc3c(c2)OCCO3)CC1,80.2% (active)
